Source: PubChem (National Center for Advancing Translational Sciences (NCATS))
GPT2 inh – blocks human glutamate pyruvate transaminase 2. Recombinant GPT2, coupled pyruvate oxidase/HRP Amplex Red fluorescence. Potency, µM (series often up to 57.7 µM), for inactives: at the highest dose activity change, negative = inhibition, most hits filed as inhibitors. 100,000 tested, 0.25% active. AID 1671188; further: nearly all actives have a fitted effect of over 60% in size
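Recombinant GPT2 (10ng/uL) with 250uM a-KG and 2mM L-alanine, 30 min at room temperature, in HEPES pH 7.5 buffer. Pyruvate detected by pyruvate oxidase/HRP/Amplex Red fluorescence after 30 min in the dark; AOA (50uM) as positive control.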
HEK cytotox – HEK 293 cell cytotoxicity; HEK 293 viability, ATP luminescence (CellTiter-Glo), 48-72 h; Potency, µM (series often up to 115 µM), without a hit: top-dose activity change, negative = cytotoxicity, actives largely listed as inhibitors; 94,000 tested, 6.6% active; AID 1345083; further: nearly all actives have a fitted effect of over 60% in size
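250 HEK 293 cells/well; compound by pintool; incubated 48 or 72 hr at 37 degree Celsius; CellTiter-Glo added, 10 min RT, luminescence imaged.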
3T3 cytotox – NIH 3T3 cell cytotoxicity; NIH 3T3 viability, CellTiter-Glo ATP luminescence, 48-72 h; Potency, µM (top dose mostly 96.7 µM), for the others: at the highest dose activity change, negative = cytotoxicity, hits mostly inhibitors; 94,000 tested, 4.3% active; AID 1345082; further: nearly all actives have a fitted effect of over 55% in size
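Mouse fibroblast NIH 3T3 cells, 400 per well, received compound via pintool and were incubated for 48 or 72 hr prior to CellTiter-Glo ATP luminescence measurement.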
Luciferase inh – Photinus pyralis luciferase inhibition; purified P. pyralis luciferase, luminescence, biochemical; Potency, µM (titrated, usually from 115 µM), usual class: inhibitors; 76,000 tested, 2.5% active; AID 1347043; further: nearly all actives have a fitted effect of over 65% in size
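Luminescence read by CCD imaging after purified firefly luciferase (10nM final) was added to substrate buffer holding 10uM D-luciferin and 10uM ATP, pH 7.5, pre-dosed with compound.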
NPR1 antag – antagonists of human natriuretic peptide receptor Npr1 | P16066 | HEK293 hNpr1 GloSensor cGMP, ANP-stimulated luminescence | Potency, µM (highest dose often 46.3 µM), for the others: top-dose activity change, negative = inhibition, most hits filed as inhibitors | 76,000 tested, 1.6% active | AID 1347048; calls by dose curve; further: nearly all actives have a fitted effect of over 60% in size
Target sequence (P16066 whole entry, looked up): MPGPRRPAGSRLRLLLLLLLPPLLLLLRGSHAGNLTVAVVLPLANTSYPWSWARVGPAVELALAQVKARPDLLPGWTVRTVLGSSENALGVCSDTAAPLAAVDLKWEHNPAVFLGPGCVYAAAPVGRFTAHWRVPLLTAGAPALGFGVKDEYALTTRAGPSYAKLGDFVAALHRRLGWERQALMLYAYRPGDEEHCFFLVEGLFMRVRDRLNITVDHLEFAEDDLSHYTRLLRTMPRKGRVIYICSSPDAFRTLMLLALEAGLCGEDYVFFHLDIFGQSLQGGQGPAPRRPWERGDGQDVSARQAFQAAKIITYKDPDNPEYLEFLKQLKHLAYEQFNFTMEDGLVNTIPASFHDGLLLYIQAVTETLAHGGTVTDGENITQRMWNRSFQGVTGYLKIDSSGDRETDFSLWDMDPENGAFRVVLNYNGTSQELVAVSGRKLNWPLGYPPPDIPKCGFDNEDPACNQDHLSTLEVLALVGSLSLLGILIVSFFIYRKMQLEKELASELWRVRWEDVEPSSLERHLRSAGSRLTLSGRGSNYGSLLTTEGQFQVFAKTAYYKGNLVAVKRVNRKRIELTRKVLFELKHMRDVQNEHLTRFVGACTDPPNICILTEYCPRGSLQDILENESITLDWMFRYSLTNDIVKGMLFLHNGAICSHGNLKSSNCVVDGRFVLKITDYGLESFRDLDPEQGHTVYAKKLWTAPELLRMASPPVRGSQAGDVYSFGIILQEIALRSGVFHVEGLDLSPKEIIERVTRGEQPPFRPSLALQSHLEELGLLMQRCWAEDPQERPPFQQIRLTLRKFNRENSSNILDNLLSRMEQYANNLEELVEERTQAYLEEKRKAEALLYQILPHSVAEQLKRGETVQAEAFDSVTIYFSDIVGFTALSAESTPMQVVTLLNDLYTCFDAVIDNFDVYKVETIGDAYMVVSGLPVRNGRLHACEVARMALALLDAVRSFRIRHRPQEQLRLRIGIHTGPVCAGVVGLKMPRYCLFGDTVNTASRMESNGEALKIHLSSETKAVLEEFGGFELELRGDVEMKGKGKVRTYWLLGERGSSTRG
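Compound pre-incubated 30 min at room temperature on GloSensor-loaded HEK293 cells stably carrying hNpr1 and the pGS-40F cGMP biosensor. Stimulation uses hNppA at 0.1 nM final; luminescence is taken at baseline and 20 min post-agonist.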
The depositor's hits bear a star; i = inactive; ? = inconclusive; / = no result shown; [ ] = another dose, or the depositor's remark. Only some compounds are listed: those with a hit (about 10% of all), similar ones and a draw of the others. Unless noted, the call rests on the fitted dose curve; in most records, active means well fitted curve in the direction sought with a large enough effect; inconclusive means small, poorly fitted or top-dose-only effect, or another doubt; inactive means no such curve, though single readings can be large; an effect the other way counts as inactive or inconclusive. On the % scale 0 is the no-effect control and ±100 the full control effect; potency means the concentration at half of the fitted maximal effect.

SMILES	GPT2 inh	HEK cytotox	3T3 cytotox	Luciferase inh	NPR1 antag
COCCN1CC2(CCOC2)N(C2CCN(C(=O)CCC3CCCC3)CC2)C1=O (centres undefined)	i	-13%	?	/	/
O=C(NCc1ccc(F)cc1)c1nc2sccn2c1-c1cccc(C(F)(F)F)c1	-2%[88.5 µM]	63µM*	?	/	/
O=C(c1ccc(C(F)(F)F)cc1)N1CCC2(C1)C(=O)N(Cc1ccccc1)c1ccccc12 (centres undefined)	i	22µM*	25µM*	i	?
CCOc1ccc(NC(C)=O)cc1	i	/	/	/	/
CNC(=O)c1cccc(-c2ccccc2COc2ccc(CCOC)cc2)n1	?	?	-13%	10µM*	-23%
COc1ccc(-c2cn3cc(C(=O)NCc4cccc(OC)c4)nc3s2)cc1	i	?	?	/	/
COc1ccc(C)cc1NC(=O)C1CC(=O)N(c2n[nH]c3cc(Br)ccc23)C1 (centres undefined)	i	45µM*	?	i	-19%
COc1ccc(NC(=O)O[C@@H]2CO[C@H]3[C@@H]2OC[C@@H]3NS(=O)(=O)c2ccc(Cl)cc2)cc1	2%	-19%	?	?	-7%
O=C(C1CC1)N1CCN(CCn2nc3n(c2=O)CCCC3)CC1	/	0%[172 µM]	-9%[138 µM]	/	/
COC(=O)CNC(=O)C1CCCN1C(=O)c1cccc(-c2cccc(OC)c2)c1 (centres undefined)	4%	45µM*	?	/	/
Cc1ccc(C2Cn3nnc(C(=O)N4CCC(C(=O)NCC5CC5)CC4)c3CO2)cc1 (centres undefined)	3%	-7%	3%	25µM*	-4%
Cc1ccc(-n2cc(CN3CCCCC3C(N)=O)c(-c3cccc(C)c3)n2)cc1 (centres undefined)	i	50µM*	79µM*	?	5%
O=C(NC1CCN(c2ccc3nnc(-c4ccccc4)n3n2)C1)c1ccc(F)cc1 (centres undefined)	/	5%	-3%	/	/
CNC(=O)c1cc(C2CC2)nc2c1c(C1CCCN1[S+](C)(=O)[O-])nn2C (centres undefined)	/	0%	-22%	/	/
COc1cc(-c2noc(-c3nc(-c4ccccc4)no3)n2)cc(OC)c1OC	i	-3%	i	i	-1%
Cc1nn(Cc2ccccc2)c(C)c1[C@@H]1C=C[C@@H](NC(=O)c2ccc(F)c(Cl)c2)C1	-2%[88.5 µM]	28µM*	?	i	?
C#CCNC(=O)c1cc(-c2cccc(C(F)(F)F)c2)c2nncn2n1	-6%	10µM*	?	/	/
Cc1nc(-c2nc3c([nH]2)CCCNC3=O)cc(=O)[nH]1	4%	-21%	4%	i	-5%
N[S+](=O)([O-])c1ccc2c(c1)OCCN(Cc1ccccc1Cl)C2	i	?	-28%[138 µM]	i	-9%[70.6 µM]
COc1ccc(CC(=O)N2CCC3(CC2)CC(O)CCO3)cc1 (centres undefined)	-2%	-20%	-6%	i	-1%
Cc1cc2nc3n(c(=O)c2n1CC(=O)Nc1ccc(Br)cc1F)CCCCC3	i	25µM*	?	i	0%
COc1ccc(-c2cnc3[nH]cc(CC(=O)NC4CCOCC4)c3c2)cc1	-4%[88.5 µM]	?	25µM*	?	4%[70.6 µM]
COc1cccc(N2C(=O)NC(=NC3CCCC3)C23CCN(Cc2ccccc2)C3)c1 (centres undefined)	5%	89µM*	?	/	/
O=C(Nc1ccc(Oc2ccccc2)cc1)N[C@H]1CO[C@H]2[C@@H]1OC[C@@H]2n1nnnc1Oc1ccc(-n2cncn2)cc1	0%	25µM*	?	i	-25%
NCc1cccc(-c2cccc(C(F)(F)F)c2)c1	-4%[88.5 µM]	?	79µM*	/	/
SMILES	GPT2 inh	HEK cytotox	3T3 cytotox	Luciferase inh	NPR1 antag
Cc1ccc(OCC(=O)N2CCCN(S(C)(=O)=O)c3ccccc32)cc1	i	-26%	22µM*	i	2%
COc1ccc(Nc2cnc3ccc(N(C)Cc4cccnc4)nn23)cc1OC	-13%[88.5 µM]	?	?	i	?
COCc1ccc2c(c1)c(OC(C)(C)C(=O)Nc1cc(C)nn1C)nn2Cc1ccccc1	1%	?	?	i	1%
Cn1ncc(N2CCCC(CC(=O)Nc3ccc(Cl)cc3)C2)cc1=O (centres undefined)	i	-35%	?	i	4%
CN(C)c1ncc2c(n1)C(C)(C(=O)NCc1ccc3c(c1)OCO3)CCC2 (centres undefined)	-25%[88.5 µM]	?	?	i	-19%[70.6 µM]
COc1ccc(CNC(=O)C[C@@H]2CCNC[C@@H]2Cc2cc(COc3ccccc3)on2)cc1	-2%	?	25µM*	i	-24%
COC1CCCN(c2ncccc2-c2cc(-c3ccccc3)nc3c(C)noc23)C1 (centres undefined)	0%[88.5 µM]	79µM*	?	i	-30%[70.6 µM]
O=C(C1CCCC1)N1CCCN(c2ccc3nnc(C4CC4)n3n2)CC1	/	-25%	-28%	/	/
Cc1coc2c1C(=O)C(=O)c1c-2ccc2c1CCCC2(C)C	14µM*	/	/	/	/
CCOC(=O)c1ccc(NC(=O)C2CC(=O)N(c3n[nH]c4ccccc34)C2)cc1 (centres undefined)	-5%	?	?	i	1%
c1csc(CN2Cc3[nH]cnc3C[C@H]2c2nc(-c3ccncc3)no2)c1	i	?	?	i	-28%[70.6 µM]
COc1cccc(-c2cc3c(=O)n(CCNC(=O)c4cc(F)cc(F)c4)ccn3n2)c1	i	?	?	i	-25%
O=C(c1cc(-c2cccc(C(F)(F)F)c2)c2nncn2n1)N1CCCC1	-3%	2%	-8%	/	/
COc1ccc(-c2nnc([C@H]3CCN(S(=O)(=O)Cc4ccccc4)C3)o2)cc1	-8%[88.5 µM]	?	?	50µM*	-3%[70.6 µM]
CC1(COc2ccccc2)COc2ccc(C(=O)Nc3ccc4[nH]ccc4c3)cc2N1 (centres undefined)	3%[88.5 µM]	45µM*	35µM*	?	?
Cc1ccc(-c2cc(-c3cccnc3)nc3c(C)noc23)c(C)c1	?	79µM*	?	?	0%[70.6 µM]
O=C1COc2ccc(Nc3ccccc3F)nc2CN1Cc1ccc(F)cc1	i	79µM*	?	i	-18%[70.6 µM]
O=C(Nc1cccc(C(F)(F)F)c1)N[C@H]1[C@H](O)[C@@H](Oc2ccccc2)[C@@H]2OC[C@H]1O2	?	?	79µM*	i	-28%[70.6 µM]
CC(=O)Nc1ccc(-c2ccc(=O)n3c2[C@@H]2C[C@@H](CN(C(=O)Nc4cccc(C#N)c4)C2)C3)cc1	1%	32µM*	3%	i	4%
COc1cccc(NC(=O)C2(C)CCCc3cnc(N(C)C)nc32)c1 (centres undefined)	?	?	?	i	-3%[70.6 µM]
Cc1noc(C)c1CN1CCNc2cc(Nc3ccccc3)ncc2C1	i	?	-67%[138 µM]	35µM*	-1%[70.6 µM]
COC(=O)N1CCN(CCn2nc3n(c2=O)CCCC3)CC1	/	0%[172 µM]	-16%[138 µM]	/	/
